This is a sample that favours compounds with a hit; in the whole collection about 1.4% have one here.
zVAD death inh = L929 zVAD cell death inhibition; L929 zVAD necroptosis rescue, ATP luminescence, 24 h; with zVAD 60 µM; 220,000 compounds, 0.38% hits; viability rescue, % at 10 µM;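 active means activation, scaled between plate controls, above about 75%, limit read from the data; inactive means activation under that limit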;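 further: 0% = zVAD with DMSO and 100% = DMSO alone without zVAD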
HSV replic up = HSV replication enhancement. HSV replication augmentation in cells, fold increase. maximum fold increase. 220,000 compounds, 0.005% hits; in the data active means maximum fold increase above about 1.5; tested in PC3 cells
TNF necrop inh = inhibitors of TNF-alpha induced necroptosis in Jurkat FADD-/- cells; Jurkat FADD-/- TNF necroptosis rescue, ATP luminescence, 24 h; 0 = TNF only, 100 = no-TNF cells; activation (protection from cell death), % at 10 µM; 220,000 compounds, 0.068% hits;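 active means activation, meaning protection from cell death, of at least 50% relative to plate controls; inactive means activation below 50%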;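 further: necroptosis triggered by 40 ng/mL TNF-alpha added together with compound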
V-ATPase pH = regulators of yeast V-ATPase proton transport; S. cerevisiae, pHLuorin cytosolic pH fluorescence; response, % at 10 µM; 350,000 compounds, 0.37% hits; AID 504577; in the data active means response mostly above about 7.3%, no sharp cut-off; inactive means mostly below about 5.4%; further: actives read high
Wee1 degr inh = blocks degradation of human Wee1 kinase; reporter increase, % at 5 µM; P30291; 220,000 compounds, 1.2% hits; HeLa Luc-Wee1K328M stability, luciferase luminescence; 100% = proteasome inhibitor MG132 effect;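 active means activation above the mean of all tested compounds plus 3 SD, set per screening run, cut at about 8.8% in these data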;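 further: cells exposed to compound for 20 h before luminescence read; 0% = DMSO alone and 100% = MG132 at 30 µM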
Target sequence (P30291 whole entry K328M): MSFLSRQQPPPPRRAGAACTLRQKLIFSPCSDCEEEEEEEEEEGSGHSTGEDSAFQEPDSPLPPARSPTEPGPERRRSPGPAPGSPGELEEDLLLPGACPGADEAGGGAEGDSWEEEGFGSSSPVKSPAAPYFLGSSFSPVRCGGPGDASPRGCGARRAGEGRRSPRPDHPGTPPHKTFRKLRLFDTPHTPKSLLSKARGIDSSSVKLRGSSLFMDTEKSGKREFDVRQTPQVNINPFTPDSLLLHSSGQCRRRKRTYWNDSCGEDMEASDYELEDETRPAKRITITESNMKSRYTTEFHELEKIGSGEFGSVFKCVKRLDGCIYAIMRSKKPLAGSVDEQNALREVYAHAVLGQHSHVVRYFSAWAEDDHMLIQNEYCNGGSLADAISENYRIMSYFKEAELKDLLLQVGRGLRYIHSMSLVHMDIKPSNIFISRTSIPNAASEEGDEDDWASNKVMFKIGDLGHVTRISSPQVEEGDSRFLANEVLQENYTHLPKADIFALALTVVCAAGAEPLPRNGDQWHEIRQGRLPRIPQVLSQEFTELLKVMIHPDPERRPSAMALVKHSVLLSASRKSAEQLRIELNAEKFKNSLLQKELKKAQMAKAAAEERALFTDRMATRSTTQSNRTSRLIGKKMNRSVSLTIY
Wee1 degr conf = confirmation of human Wee1 degradation inhibitors | shares compounds with Wee1 degr inh | HeLa Luc-Wee1K328M degradation, luminescence; vehicle 0%, proteasome-blocked wells 100% | activation, % at 5 µM | 1,100 compounds, 4% hits | AID 1410; in the data active means activation above about 8.9%
* = called active by the depositor; i = inactive; / = not tested or not shown.

SMILES | zVAD death inh | HSV replic up | TNF necrop inh | V-ATPase pH | Wee1 degr inh | Wee1 degr conf
CCCCCCn1c(=O)n2n(c1=O)[C@@H]1CN(S(=O)(=O)c3ccc(C)cc3)C[C@]1(O)[C@@H](OC(=O)NCc1ccc(OC)c(OC)c1)C2 | / | / | / | -1 | / | /
CCOc1ccc(C(=O)CN2C(=O)NC3(CCCc4ccccc43)C2=O)cc1 (stereo not drawn) | / | / | / | 1 | / | /
O=C(Nc1ccc(O)cc1)c1c(O)c2c([nH]c1=O)CCCC2 | 67 | i | -3 | -1 | 14* | 6
Cc1cccc(-n2cnc3cc([N+](=O)[O-])ccc32)c1 | 20 | i | 2 | 3 | -1 | /
O=C(O)CC(C(=O)Nc1ccc(F)cc1)C1CCCO1 (stereo not drawn) | 2 | i | 4 | -2 | 5 | /
CC(C)(C)C(=O)c1cnc(Nc2ccccc2Cl)s1 | -1 | i | 2 | -2 | 16* | 4
CC(C)(C)c1ccc(C(=O)Nc2ccc(F)cc2)s1 | 2 | i | 2 | 2 | 12* | 7
O=C(Nc1ccc(S(=O)(=O)NC2=NCCCCC2)cc1)c1cc(F)c(F)cc1Cl | / | / | / | -7 | / | /
O=C(CCS(=O)(=O)c1ccccc1)Nc1ccc(N2CCOCC2)cc1 | 0 | i | 0 | -1 | 11* | -2
Cc1ccc(CCNC(=O)CNC(=S)N(Cc2ccccc2)Cc2cccnc2)cc1 | 0 | i | 0 | -2 | 15* | 0
CN(C)c1ccc(C(CNC(=O)c2ccccc2F)c2c[nH]c3ccccc23)cc1 (stereo not drawn) | 1 | i | 4 | 4 | 0 | /
Cc1cc(NC(=O)COC(=O)c2c(Cl)cccc2Cl)no1 | / | / | / | -2 | / | /
CCOC(=O)c1[nH]c2c(c1-c1ccccc1)C(=O)CC(c1ccc(OC)c(OC)c1)C2 (stereo not drawn) | / | i | -2 | -1 | 20* | 1
Cc1ccc(NC(=O)NCc2c(C)nn(C)c2C)cc1Cl | 20 | i | 1 | 2 | 18* | 4
COc1cccc(NC(=O)c2cccc(C)c2[N+](=O)[O-])c1 | 52 | i | -1 | 0 | 14* | 2
C=CCOc1ccc(CNC(C)(C)CO)cc1OC | 0 | i | -3 | 0 | -2 | /
COCOCCn1cc(CN2CCS(=O)(=O)N(Cc3ccc(-c4ccc(OC)c(OC)c4)cc3)C(CC(C)C)C2=O)nn1 (stereo not drawn) | / | / | / | 1 | / | /
CSc1ccc(/C=N/n2c(Cc3ccc(Br)cc3)n[nH]c2=S)cc1 | 2 | i | 1 | 0 | 11* | 6
CCN(CC(=O)Nc1ccccc1C(F)(F)F)C(=O)c1cccc(S(=O)(=O)N2CCN(C)CC2)c1 | / | / | / | -7 | / | /
O=C(c1cccc(C(F)(F)F)c1)C1CCCN(Cc2ccc(OCCO)cc2)C1 (stereo not drawn) | 0 | i | -1 | 0 | 13* | -2
Cc1ccccc1NC(=O)c1cc(C(=O)c2cc(Cl)ccc2O)cn(-c2ccccc2C)c1=O | 2 | i | 3 | -2 | 14* | 0
O=[N+]([O-])c1cc(/C=N/N2CCN(Cc3ccccc3)CC2)ccc1Cl | 3 | i | 1 | -2 | 15* | 4
COc1cccc(C(=O)/C=C2\Sc3ccccc3N2C)c1 | 24 | i | -1 | 1 | -1 | /
Cc1ccc(C(C(=O)NCc2ccco2)N(C(=O)CNC(=O)c2cccs2)c2c(C)cc(C)cc2C)cc1 (stereo not drawn) | 0 | i | -10 | -3 | 11* | 0
CCN1CC(CNCc2cn(-c3ccc(OC)cc3)nc2-c2ccccc2Cl)CC1=O (stereo not drawn) | -1 | i | 0 | 3 | 24* | 1
SMILES | zVAD death inh | HSV replic up | TNF necrop inh | V-ATPase pH | Wee1 degr inh | Wee1 degr conf
Cc1cc(C)n(CCOc2ccc(Cl)cc2Cl)n1 | -1 | i | 1 | 0 | 11* | -2
Cc1ccc(-c2nn(C)c(=O)c3ccccc23)cc1CN1CCCCC1 | 1 | i | -1 | -2 | -1 | /
O=C(Nc1nnc(-c2ccncc2)o1)c1ccccc1 | 1 | i | 0 | -3 | 22* | 2
C/C(Cc1ccccc1)=N\NC(=O)CNC(=O)c1ccccc1F | / | / | / | -4 | / | /
CC1(C)CC(NC(=O)c2ccccc2F)CC(C)(C)N1 | / | / | / | 0 | / | /
CCOC(=O)/C(C#N)=C1/C=CN(Cc2ccccc2)C=N1 | 1 | i | -1 | 3 | -1 | /
CCN(C(=O)COC(=O)c1ccc(C)c(S(=O)(=O)N2CCCCC2)c1)C1CCS(=O)(=O)C1 (stereo not drawn) | / | / | / | -1 | / | /
COc1ccc(OC)c(S(=O)(=O)N2CCC(C(=O)Nc3cccc(C)c3)CC2)c1 | 0 | i | -5 | 0 | 11* | 2
CCC(C)NC(=O)Cn1cnc2sc(C)c(S(=O)(=O)N3CCN(c4ncccn4)CC3)c2c1=O (stereo not drawn) | -1 | i | -2 | 0 | 16* | 1
Cc1ccc(C(=O)NC2=NCCS2)cc1 | 0 | i | 0 | / | 16* | -3
O=C(Nc1cccc(Cl)c1)Nc1c[nH]c(=O)[nH]c1=O | / | / | / | -1 | / | /
CN(CCc1ccccn1)C(=S)Nc1ccc(Cl)c(Cl)c1 | 0 | i | 3 | 2 | 15* | 3
O=C(CNC(=O)c1ccc(Br)o1)Nc1cccc(S(=O)(=O)N2CCOCC2)c1 | / | / | / | 0 | / | /
CCN(CC)CCCNC(=O)/C=C/C(=O)O | 1 | i | 1 | -5 | -2 | /
CSc1ccc(S(=O)(=O)Nc2ccc(S(=O)(=O)Nc3ccc(C)cc3)cc2)cc1 | -1 | i | 1 | 1 | 5 | /
CC(/C=C/C=C/c1ccccc1)=N/NC(=O)c1ccc2c(c1)OCCO2 | 2 | i | 2 | -1 | 11* | 3
O=C(NCCC(=O)N1CCN(S(=O)(=O)c2ccc(Cl)cc2)CC1)Nc1ccccc1 | / | / | / | 0 | / | /
O=C(/C=C/c1ccc(Br)cc1)c1ccc(NC2=NCCCS2)cc1 | 0 | i | -4 | 7 | 12* | 6
CCN(CC)CCOC(=O)C1(c2ccccc2)CCOCC1 | 0 | i | 0 | 0 | 14* | 0
O=C(Cn1cnc2ccccc2c1=O)NCCCN1CCCC1=O | / | / | / | 3 | / | /
O=C(/C(=C/O)N=Nc1ccccc1)c1cccs1 | 3 | / | 1 | -2 | 11* | 2
O=C(CN1C(=O)c2cccnc2Oc2ccc(Cl)cc21)N1CCCC1 | / | / | / | -2 | / | /
CCOC(=O)C1=C(C)NC(C)=C(C(=O)OCC)C1C(=O)OCC(=O)N1CCC(C)CC1 | 0 | i | -3 | 1 | 2 | /
CNC(=O)COc1ncnc2scc(-c3ccc(F)cc3)c12 | 1 | i | 0 | -1 | 12* | 1
CC1CCCC(NC(=O)CCNC(=O)c2ccccc2Cl)C1C (stereo not drawn) | / | / | / | -5 | / | /
O=C(NC1CCCCC1)c1ccc2c(c1)OCO2 | / | / | / | -4 | / | /
COc1ccc(C2=NN(S(=O)(=O)c3ccccc3)C(c3ccccc3)C2)cc1 (stereo not drawn) | 0 | i | 0 | 2 | 11* | 2

From PubChem
